Active and inactive are the calls of the source. Unless noted, calls follow the shape of the dose curve; as a rule, active = well fitted curve in the direction sought with a large enough effect in the repeat runs; inconclusive = weak or mixed curves; inactive = no such curve, though single readings can be large; an effect the other way counts as inactive or inconclusive.
Tests used:
[1] = qHTS assay to test for compound auto fluorescence at 535 nm (green) in HEK293 cells (AID 720680)
[2] = qHTS assay to test for compound auto fluorescence at 460 nm (blue) in HEK293 cell free culture (AID 720681)
Method in brief: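 Compounds were added to cell-free DMEM with 10% FBS and fluorescence read directly. The blue channel used 405 nm excitation and 460 nm emission, with triamterene as the reference fluorophore.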

[3] = qHTS assay to test for compound auto fluorescence at 535 nm (green) in HEK293 cell free culture (AID 720682)
Method in brief: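 Each library compound, or DMSO control, is added by pintool to medium alone, comprising DMEM and 10% FBS. Emission at 535 nm following 485 nm excitation is quantified against fluorescein.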

[4] = qHTS assay to test for compound auto fluorescence at 590 nm (red) in HEK293 cell free culture (AID 720683)
Method in brief: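 Cell-free wells of DMEM with 10% FBS received compound, and intrinsic fluorescence was read at excitation/emission 540/590 nm. Values expressed as equivalence to Rose Bengal sodium.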

[5] = qHTS assay to test for compound auto fluorescence at 590 nm (red) in HepG2 cell free culture (AID 720684)
Method in brief: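 Compound was pinned into wells holding MEM with 10% FBS and no cells, and red fluorescence was read at Ex/Em 540/590 nm. Signal is expressed as auto fluorescence equivalency relative to Rose Bengal sodium.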

[6] = qHTS assay to test for compound auto fluorescence at 460 nm (blue) in HepG2 cell free culture (AID 720685)
Method in brief: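 Compound (23 nL) or DMSO pinned into cell-free MEM with 10% FBS; blue fluorescence read at 405/460 nm excitation/emission, expressed as auto-fluorescence equivalency to triamterene.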

[7] = qHTS assay to test for compound auto fluorescence at 535 nm (green) in HepG2 cell free culture (AID 720686)
[8] = qHTS assay to test for compound auto fluorescence at 460 nm (blue) in HepG2 cells (AID 720687)
Method in brief: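 HepG2 cells in MEM with 10% FBS, attached overnight at 37 C, were exposed to compound or DMSO for 1 hr at 37 C, 5% CO2. Blue fluorescence was read at 405/460 nm, with triamterene as reference fluorophore.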

[9] = molecular target: Glucocorticoid receptor (Homo sapiens) (UniProt P04150); experiment: qHTS assay to identify small molecule agonists of the glucocorticoid receptor (GR) signaling pathway (AID 720691; active = well fitted activation curve with a large enough effect in the signal ratio in the repeat runs, not every such curve was filed as active; inconclusive = weak or mixed curves, or effect the other way; inactive = no such curve, though single readings can be large or run the other way; the % refers to the signal ratio; also: potency is read from the fitted curve at half-maximal effect); conditions: GR-bla HeLa, beta-lactamase reporter ratio, 18 h; activation: at 62.4 µM (top of the series)
Sequence of Glucocorticoid receptor (Homo sapiens) (P04150 whole entry, looked up): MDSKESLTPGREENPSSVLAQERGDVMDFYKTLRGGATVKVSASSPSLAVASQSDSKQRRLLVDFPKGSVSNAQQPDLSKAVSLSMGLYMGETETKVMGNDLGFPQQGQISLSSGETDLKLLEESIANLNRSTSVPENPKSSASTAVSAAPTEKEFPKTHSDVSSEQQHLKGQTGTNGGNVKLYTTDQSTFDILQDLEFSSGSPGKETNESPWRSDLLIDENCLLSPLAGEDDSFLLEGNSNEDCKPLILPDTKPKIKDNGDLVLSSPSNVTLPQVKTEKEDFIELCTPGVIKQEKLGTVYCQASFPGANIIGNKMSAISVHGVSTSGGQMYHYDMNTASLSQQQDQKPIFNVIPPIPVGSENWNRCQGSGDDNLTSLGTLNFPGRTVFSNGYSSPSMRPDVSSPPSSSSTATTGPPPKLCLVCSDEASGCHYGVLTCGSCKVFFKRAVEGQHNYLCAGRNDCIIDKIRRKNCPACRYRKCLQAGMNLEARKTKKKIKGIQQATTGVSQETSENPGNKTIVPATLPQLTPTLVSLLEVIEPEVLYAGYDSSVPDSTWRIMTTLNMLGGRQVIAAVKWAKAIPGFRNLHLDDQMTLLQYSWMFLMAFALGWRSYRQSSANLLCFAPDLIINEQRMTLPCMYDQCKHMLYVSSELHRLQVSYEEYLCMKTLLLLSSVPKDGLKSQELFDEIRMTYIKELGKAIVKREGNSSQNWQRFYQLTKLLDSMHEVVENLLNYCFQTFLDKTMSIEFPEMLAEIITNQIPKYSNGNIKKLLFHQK
Method in brief: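 Reporter read-out: fluorescence intensity following 2 h room-temperature LiveBLAzer B/G FRET substrate loading. Prior step: GR-bla HeLa cells held 4 h, then treated 18 h at 37 C.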

[10] = qHTS assay to identify small molecule antagonists of the glucocorticoid receptor (GR) signaling pathway - cell viability counter screen (AID 720693); also: nearly all actives have a fitted effect of over 55% in size
[11] = qHTS assay for identifying genotoxic compounds that show differential cytotoxicity against isogenic chicken DT40 cell lines with known DNA damage response pathways - wild type cell line (AID 743012); also: nearly all actives have a fitted effect of over 60% in size; also: potency is read from the fitted curve at half-maximal effect
Method in brief: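 Using parental DT40 (300 cells/well), compounds delivered in DMSO incubate 40 h at 37 C/5% CO2. CellTiter-Glo reagent then stands 30 min at room temperature, and luminescence gives cell viability.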

[12] = qHTS assay for identifying genotoxic compounds that show differential cytotoxicity against isogenic chicken DT40 cell lines with known DNA damage response pathways - Rev3 mutant cell line (AID 743014); also: nearly all actives have a fitted effect of over 55% in size; also: potency is read from the fitted curve at half-maximal effect
[13] = qHTS assay for identifying genotoxic compounds that show differential cytotoxicity against isogenic chicken DT40 cell lines with known DNA damage response pathways - Rad54/Ku70 mutant cell line (AID 743015); also: nearly all actives have a fitted effect of over 60% in size; also: potency is read from the fitted curve at half-maximal effect
[14] = qHTS assay to identify small molecule antagonists of the androgen receptor (AR) signaling pathway - cell viability counter screen (AID 743033; also: nearly all actives have a fitted effect of over 45% in size)
[15] = qHTS assay to identify small molecule antagonists of the androgen receptor (AR) signaling pathway using the MDA cell line - cell viability counter screen (AID 743041; also: nearly all actives have a fitted effect of over 45% in size; also: potency is read from the fitted curve at half-maximal effect)
Method in brief: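 MDA-kb2 AR-luc cells (MMTV-luciferase, AR/GR responsive) treated with compounds plus R1881 agonist for 16 h at 37C. CellTiter-Fluor added at 15.5 h; fluorescence read after 30 min in the same wells.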

[16] = molecular target: Androgen receptor (Homo sapiens) (UniProt P10275); experiment: qHTS assay to identify small molecule agonists of the androgen receptor (AR) signaling pathway (AID 743036; active = well fitted activation curve with a large enough effect in the signal ratio in the repeat runs, with a control signal flat, not every such curve was filed as active; inconclusive = weak or mixed curves, or effect the other way; inactive = no such curve, though single readings can be large or run the other way; the % refers to the signal ratio)
Sequence of Androgen receptor (Homo sapiens) (P10275 whole entry, looked up): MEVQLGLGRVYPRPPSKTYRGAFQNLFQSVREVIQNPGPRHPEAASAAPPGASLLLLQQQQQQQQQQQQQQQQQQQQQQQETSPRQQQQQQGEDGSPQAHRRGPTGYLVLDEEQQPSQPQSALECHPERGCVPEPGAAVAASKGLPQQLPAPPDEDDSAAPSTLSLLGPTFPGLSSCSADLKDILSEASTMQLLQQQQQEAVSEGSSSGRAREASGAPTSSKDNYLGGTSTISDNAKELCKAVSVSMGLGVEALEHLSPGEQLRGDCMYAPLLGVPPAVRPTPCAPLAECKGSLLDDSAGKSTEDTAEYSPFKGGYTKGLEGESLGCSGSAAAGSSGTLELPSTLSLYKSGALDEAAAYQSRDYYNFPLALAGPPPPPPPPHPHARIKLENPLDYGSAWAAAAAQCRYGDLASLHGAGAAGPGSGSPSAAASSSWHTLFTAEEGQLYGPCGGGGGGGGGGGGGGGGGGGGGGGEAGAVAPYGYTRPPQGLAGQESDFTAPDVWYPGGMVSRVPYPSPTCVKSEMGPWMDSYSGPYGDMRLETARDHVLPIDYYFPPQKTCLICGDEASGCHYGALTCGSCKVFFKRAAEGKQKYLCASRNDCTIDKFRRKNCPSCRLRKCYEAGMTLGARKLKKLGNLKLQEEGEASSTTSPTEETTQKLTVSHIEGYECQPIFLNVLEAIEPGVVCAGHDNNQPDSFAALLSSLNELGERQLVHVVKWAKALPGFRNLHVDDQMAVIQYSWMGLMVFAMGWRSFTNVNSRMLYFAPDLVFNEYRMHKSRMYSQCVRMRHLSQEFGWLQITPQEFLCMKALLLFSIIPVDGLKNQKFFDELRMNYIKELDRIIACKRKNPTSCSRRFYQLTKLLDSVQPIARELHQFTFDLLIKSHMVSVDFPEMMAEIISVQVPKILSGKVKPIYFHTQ
Method in brief: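 Following a 4 h settling period, AR-UAS-bla HEK293 cells were dosed with compounds for 16 h at 37C. A 2 h room-temperature incubation with LiveBLAzer B/G FRET substrate preceded the fluorescence measurement.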

[17] = molecular target: Androgen receptor (Homo sapiens) (UniProt P10275); experiment: qHTS assay to identify small molecule agonists of the androgen receptor (AR) signaling pathway using the MDA cell line (AID 743040; also: nearly all actives have a fitted effect of over 20% in size)
Method in brief: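 MDA-kb2 breast carcinoma cells carrying MMTV-luciferase (responsive to AR and GR), plated 5 h then treated 16 h with compounds at 37C, 0% CO2. Read-out was ONE-Glo luminescence after 30 min at room temperature.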

[18] = molecular target: Androgen receptor (Homo sapiens) (UniProt P10275); experiment: qHTS assay to identify small molecule antagonists of the androgen receptor (AR) signaling pathway using the MDA cell line (AID 743042; also: nearly all actives have a fitted effect of over 55% in size)
Method in brief: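 MDA-kb2 breast carcinoma cells carrying MMTV-luciferase (AR/GR responsive) were co-treated with compounds and the agonist R1881 for 16 h at 37C. Inhibition read as ONE-Glo luminescence; CellTiter-Fluor fluorescence measured in parallel for cytotoxicity.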

Measured: Potency

O=C(CO)[C@@H](O)[C@H](O)[C@@H](O)C(=O)O
not listed: [16] | [17] | [18]
inactive: all other assays above

O=C(c1cc2ccccc2o1)N1CCN(Cc2ccccc2)CC1
active: [11] 26.6 µM | [12] 29.8 µM | [13] 29.8 µM
not listed: [16] | [17] | [18]
inactive: all other assays above

C=CC1=C(C)C2=CC3=NC(=C(CC(=O)[O-])C4=NC(=C(C)C4=C([O-])[O-])C=c4[n-]c(c(C)c4CC)=CC1=N2)C(CCC(=O)[O-])C3C.[Cu+2].[Na+].[Na+].[Na+] (centres undefined)
active: [11] 29.8 µM | [12] 23.7 µM | [13] 29.8 µM | [15] 22.1 µM
not listed: [16] | [17] | [18]
inactive: all other assays above

CN[C@@H]1[C@@H](O)[C@@H](O[C@@H]2[C@@H](O)[C@H](O[C@H]3O[C@H](CN)[C@@H](O)[C@H](O)[C@H]3O)[C@@H](N)C[C@H]2NC(=O)C(O)CN)OC[C@]1(C)O (some centres undefined)
active: [9] 6.01 µM
not listed: [16] | [17] | [18]
inactive: all other assays above

C/C(=C(\CCOC(=O)c1ccccc1)SS/C(CCOC(=O)c1ccccc1)=C(/C)N(C=O)Cc1cnc(C)nc1N)N(C=O)Cc1cnc(C)nc1N
active: [11] 10.6 µM | [12] 23.7 µM | [13] 26.6 µM
not listed: [16] | [17] | [18]
inactive: all other assays above

CO/N=C(\C(=O)N[C@@H]1C(=O)N2C(C(=O)O)=CCS[C@H]12)c1csc(N)n1
not listed: [16] | [17] | [18]
inactive: all other assays above

C[C@@H](O)[C@H]1C(=O)N2C(C(=O)[O-])=C(SC3Cn4cnc[n+]4C3)[C@H](C)[C@H]12 (some centres undefined)
not listed: [16] | [17] | [18]
inactive: all other assays above

CC1=C(/C=C/C(C)=C/C=C/C(C)=C/C=C/C=C(C)/C=C/C=C(C)/C=C/C2=C(C)C(=O)CCC2(C)C)C(C)(C)CCC1=O
not listed: [16] | [17] | [18]
inactive: all other assays above

NCCCC[C@H](NC(=O)[C@@H]1CCCN1C(=O)[C@@H]1CSSC[C@H](N)C(=O)N[C@@H](Cc2ccccc2)C(=O)N[C@@H](Cc2ccccc2)C(=O)N[C@@H](CCC(N)=O)C(=O)N[C@@H](CC(N)=O)C(=O)N1)C(=O)NCC(N)=O
not listed: [16] | [17] | [18]
inactive: all other assays above

CCCC(=O)O[C@]1(C(=O)COC(C)=O)CC[C@H]2[C@@H]3C[C@H](F)C4=CC(=O)C=C[C@]4(C)[C@@]3(F)[C@@H](O)C[C@@]21C
active: [9] 0.0043 µM [inconclusive] | [11] 26.6 µM | [12] 29.8 µM | [13] 29.8 µM
not listed: [16] | [17] | [18]
inactive: all other assays above

CCCCCCCCCCCC(=O)N(CCO)CCO
active: [11] 29.8 µM | [12] 26.6 µM | [13] 26.6 µM
not listed: [16] | [17] | [18]
inactive: all other assays above

CCC(=O)O[C@]1(C(=O)CCl)[C@@H](C)C[C@H]2[C@@H]3C[C@H](F)C4=CC(=O)C=C[C@]4(C)[C@@]3(F)[C@@H](O)C[C@@]21C
active: [9] 0.0007 µM | [11] 11.9 µM | [12] 7.5 µM | [13] 23.7 µM
not listed: [16] | [17] | [18]
inactive: all other assays above

CC1=C(/C=C/C(C)=C/C=C/C(C)=C/C(=O)Oc2c(C)c(C)c3c(c2C)CC[C@@](C)(CCC[C@H](C)CCC[C@H](C)CCCC(C)C)O3)C(C)(C)CCC1
not listed: [16] | [17] | [18]
inactive: all other assays above

[O]=[Bi][O][Bi]=[O]
not listed: [14]
inactive: all other assays above

N[C@H](CC(=O)O)C(=O)O
not listed: [14] | [16] | [17] | [18]
inactive: all other assays above

Oc1cc(O)cc(O)c1
not listed: [14] | [16]
inactive: all other assays above

Cc1cc(C(=O)NNCc2ccccc2)no1
not listed: [13] | [16] | [17] | [18]
inactive: all other assays above

CC(/C=C/C=C(\C)C(=O)O[C@@H]1O[C@H](CO[C@@H]2O[C@H](CO)[C@@H](O)[C@H](O)[C@H]2O)[C@@H](O)[C@H](O)[C@H]1O)=C\C=C\C=C(C)\C=C\C=C(/C)C(=O)O[C@@H]1O[C@H](CO[C@@H]2O[C@H](CO)[C@@H](O)[C@H](O)[C@H]2O)[C@@H](O)[C@H](O)[C@H]1O
not listed: [12] | [16] | [17] | [18]
inactive: all other assays above

CC1CCC(NC(=O)N(CCCl)N=O)CC1 (centres undefined)
not listed: [14] | [16] | [17] | [18]
inactive: all other assays above
